# AMA1-RON2 inh: qHTS for Inhibitors of AMA1-RON; Towards Development of Antimalarial Drug Lead: Primary Screen; AlphaScreen AMA1-biotinylated RON2 peptide binding; Plasmodium falciparum AMA1 (3D7) - RON2 peptide interaction; AID 720542, 2013; Potency, µM (top dose mostly 58.2 µM), for the others: at the top dose activity change, negative = inhibition, hits mostly inhibitors; 0.2% of 360,000 active;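 further: 0% = vehicle wells and -100% = peptide control; nearly all actives have a fitted effect of over 45% in size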
#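 AMA1 (3D7) with his tag at 25 nM final met compounds first, then biotinylated RON2 peptide at 25 nM; detection used donor plus acceptor beads, 10 µg/mL apiece, read by AlphaScreen after 30 min at room temperature.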
# HCV inh: qHTS Assay for Inhibitors of Hepatitis C Virus (HCV) | AID 651820, 2012 | 3.4% of 340,000 active | Huh7.5.1 HCVcc-Cre infection, luciferase reporter, 44 h | Potency, µM (titrated, usually from 41.8 µM), for inactives: at the top dose activity change, negative = inhibition, actives largely listed as inhibitors
#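 Reporter virus HCVcc-Cre (~0.5 moi) infects cells exposed to compound; seeding density 1,000 cells/well with 4 h settling beforehand. Luminescence, 15 sec read, taken 44 h post-infection following a 15 min RT substrate incubation.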
# AmpC inh detg: qHTS Inhibitors of AmpC Beta-Lactamase (assay with detergent); 0.041% of 370,000 active; P00811; AID 485294, 2010; AmpC hydrolysis of nitrocefin, absorbance 480 nm, 0.01% Triton; Potency, µM (top dose mostly 114 µM), for inactives: at the top dose activity change, negative = inhibition, most hits filed as inhibitors;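 further: 0% = no-compound wells and -100% = no-enzyme wells; nearly all actives have a fitted effect of over 25% in size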
# Target sequence (P00811 whole entry, looked up): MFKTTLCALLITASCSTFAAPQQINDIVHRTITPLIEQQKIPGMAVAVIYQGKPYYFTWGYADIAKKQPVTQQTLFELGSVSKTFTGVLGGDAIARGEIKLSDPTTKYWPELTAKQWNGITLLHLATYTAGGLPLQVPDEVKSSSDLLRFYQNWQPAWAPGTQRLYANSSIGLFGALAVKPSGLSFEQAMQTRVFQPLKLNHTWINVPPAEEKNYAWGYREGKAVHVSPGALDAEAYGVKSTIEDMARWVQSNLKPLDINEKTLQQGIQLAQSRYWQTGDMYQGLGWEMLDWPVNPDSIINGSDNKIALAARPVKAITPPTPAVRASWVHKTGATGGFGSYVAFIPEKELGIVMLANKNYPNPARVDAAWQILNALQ
#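 AmpC (5.3 nM in the dispensed reagent) in 20 mM phosphate pH 7.0 with 0.01% (detergent screen) or 0.0001% Triton X-100 was preincubated with compounds for 15 min at room temperature. Nitrocefin was then added from an 800 uM solution, and hydrolysis was followed at 480 nm.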
# Pf growth 48h: Primary qHTS for delayed death inhibitors of the malarial parasite plastid, 48 hour incubation | Potency, µM (doses to about 28.7 µM), without a hit: top-dose activity change, negative = inhibition, hits mostly inhibitors | 5.9% of 310,000 active | P. falciparum luciferase growth in erythrocytes, 48 h | AID 504832, 2011
#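 Erythrocytes infected with P. falciparum carrying an integrated firefly luciferase reporter (2% hematocrit, 0.1% parasitemia final) were exposed to compounds in RPMI 1640 with 0.5% Albumax at 37 C, 5% CO2. Growth inhibition was scored as reduced luminescence.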
# AmpC no deterg: qHTS Inhibitors of AmpC Beta-Lactamase (assay without detergent) | P00811 | AmpC nitrocefin hydrolysis, absorbance 480 nm, 0.0001% Triton | Potency, µM (highest dose often 57.1 µM), for inactives: top-dose activity change, negative = inhibition, hits mostly inhibitors | 0.52% of 330,000 active | AID 485341, 2010;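 further: plate controls were no compound for no effect and no enzyme for full effect; nearly all actives have a fitted effect of over 20% in size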
#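 AmpC (5.3 nM in the dispensed reagent) in 20 mM phosphate pH 7.0 with 0.01% (detergent screen) or 0.0001% Triton X-100 was preincubated with compounds for 15 min at room temperature. Nitrocefin was then added from an 800 uM solution, and hydrolysis was followed at 480 nm.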
# Pf growth 96h: Primary qHTS for delayed death inhibitors of the malarial parasite plastid, 96 hour incubation; 6.9% of 320,000 active; Potency, µM (highest dose often 28.7 µM), without a hit: at the highest dose activity change, negative = inhibition, usual class: inhibitors; P. falciparum luciferase reporter growth, 96 h
#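 Delayed-death screen, second-generation endpoint: infected erythrocytes, 2% hematocrit, 0.05% parasitemia final; 96 hours at 37 C, 5% CO2; luciferase detection reagent; luminescence decrease equals reduced growth.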
# Active calls of the source: *; ? = inconclusive; / = no result given; [ ] = dose if it differs, or a comment. Sampled rows, rich in hits. Any-hit rate of the full collection: about 11%. The call rests on the fitted dose curve; in most records, active means well fitted curve in the direction sought with a large enough effect; inconclusive means small, poorly fitted or top-dose-only effect, or another doubt; inactive means no such curve, though single readings can be large; an effect the other way counts as inactive or inconclusive. Unless noted, on the % scale 0 is the no-effect control and ±100 the full control effect; potency means the concentration at half of the fitted maximal effect.
SMILES,AMA1-RON2 inh,HCV inh,AmpC inh detg,Pf growth 48h,AmpC no deterg,Pf growth 96h
COc1ccc(NS(=O)(=O)c2ccc3nc(COc4ccc(C#N)cc4)[nH]c3c2)cc1,10.2%,12.6µM*,?,-16.2%,-31.7%,?
CC(C)Oc1ccc(C(=O)OCC(=O)NCCNC(=O)COC(=O)c2ccc(OC(C)C)cc2)cc1,23.2%,-5.0%,8.3%,?,-35.2%,13.1µM*
CC1CCN(CCc2nc3cc(NC(=O)Nc4ccccc4)ccc3n2C)CC1,-0.2%,?,-16.3%,6.57µM*,-12.1%,?
COc1cc(NC(=O)c2cccc(Br)c2)nc(OC)n1,-3.1%,-22.1%,8.7%,186.7%,3.0%,2.94µM*
O=C(C1CCCN(S(=O)(=O)c2cccs2)C1)N1CCN(c2ccccc2F)CC1 (configuration not stated),/,/,27.2%,/,/,/
C=CCNC(=S)N1CCN(c2cc3c(cc2F)c(=O)c(C(=O)O)cn3CC)CC1,36.0%,-2.0%,-10.5%,?,1.2%,2.33µM*
COc1ccc(-c2nc(C#N)c(NCc3ccccc3Cl)o2)cc1OC,4.5%,?,-7.9%,?,-25.2%,0.586µM*
Cc1cc(C)c(C)c(S(=O)(=O)NCc2ccncc2)c1C,3.0%,7.08µM*,-9.1%,8.6%,-7.1%,?
Cn1c(=O)c2c(-c3ccccc3)n(N3CCOCC3)cc2n(C)c1=O,-0.8%,2.5%,?,17.7%,-14.4%,-14.8%
Cc1ccc(-n2cc(CN3CCC(CO)(Cc4cccc(C(F)(F)F)c4)CC3)cn2)cc1,-3.5%,11.2µM*,4.0%,?,175.1%,?
CCOC(=O)c1c(C)c2c(n1C)CCC/C2=N\O,-7.3%,7.2%,-12.0%,21.8%,-18.0%,11.7µM*
CCCc1nc2sc3ccccc3c(=O)c2c(=O)n1Cc1ccc(OC)cc1,-19.8%,?,-8.1%,?,-14.8%,10.4µM*
Cc1nnc(SCC(=O)NCc2ccc3c(c2)OCO3)[nH]c1=O,10.7%,-23.1%,?,37.4%,-31.3%,0.262µM*
CCCN(CCC)CC(O)COc1ccc2c(c1)OCO2 (configuration not stated),-1.5%,-10.4%,7.2%,-24.8%,-18.8%,?
Clc1ccc(C2=C3CCCCn4c(-c5ccccc5)c[n+](c43)C2)cc1,3.0%,-18.1%,-13.7%,10.4µM*,1.3%,?
O=C(CSc1nc(NS(=O)(=O)c2ccccc2)cc(=O)[nH]1)Nc1ccc(Cl)cc1,0.0%,13.6%,?,9.2%,-45.5%,?
CC(C)C(CCNCc1ccccn1)c1ccc(Cl)cc1 (configuration not stated),34.1%,?,0.7%,?,2.2%,?
CCOC(=O)c1c(NC(=O)/C=C/c2ccc(Cl)cc2)sc2c1CCC(C)C2 (configuration not stated),/,/,-6.1%,/,/,/
CC(=O)c1c(C)[nH]c(C(=O)Nc2cccc(C(F)(F)F)c2)c1C,-0.8%,?,-5.0%,4.15µM*,-29.7%,1.85µM*
COC(=O)CN1C(=O)CSc2ccc(S(=O)(=O)Nc3ccccc3)cc21,/,/,5.0%,/,/,/
Cc1cc(Oc2ccccc2)nc(NCc2ccccc2)n1,3.6%,?,3.4%,0.2%,-23.8%,-0.1%
COc1ccc(-c2sc(Nc3ccccc3)n[n+]2-c2ccc(F)cc2)c(C)c1C,62.6%,-18.0%,?,?,-49.2%,10.4µM*
COc1ccc(C(=O)O/N=C(\N)Cc2ccc(Cl)cc2)cc1OC,0.3%,31.6µM*,3.1%,7.38µM*,4.1%,10.4µM*
Cc1sc(=NC(=O)c2ccco2)n(C)c1-c1ccc(Cl)cc1,-1.8%,?,?,?,-15.7%,10.4µM*
COc1ccc(C(CNC(=O)c2oc3ccc(C)cc3c2C)N2CCCCC2)cc1 (configuration not stated),3.2%,?,?,?,-18.5%,?
SMILES,AMA1-RON2 inh,HCV inh,AmpC inh detg,Pf growth 48h,AmpC no deterg,Pf growth 96h
CS(=O)(=O)N(Cc1ccc(C(=O)N2CCc3ccccc3C2)cc1)c1ccccc1,-2.8%,?,-2.0%,-11.6%,76.2%,32.6%
CC1=CC(C)(C)N2C(=O)C3(C(C#N)=C(N)Oc4cc(C)oc(=O)c43)c3cc(C)cc1c32 (configuration not stated),-8.4%,-26.7%,/,/,/,/
Cc1ccc2c(c1)c1c(c(=O)n(Cc3ccccc3)c(=O)n1Cc1cccc(C(F)(F)F)c1)n2C,/,/,24.0%,/,/,/
CCOc1ccc(C2c3c(oc4ccccc4c3=O)C(=O)N2c2ccc(C)cn2)cc1OC (configuration not stated),-1.6%,-4.2%,?,4.1%,-37.8%,23.3%
CCN(Cc1ccc(C#CCCO)cc1)CC1CCCN(CCc2cccc(OC)c2)C1 (configuration not stated),5.7%,11.2µM*,-4.6%,?,37.5%,2.08µM*
CCN(CC)c1cc2c(cc1F)c(=O)c(S(=O)(=O)c1cc(C)ccc1C)cn2Cc1ccccc1,/,/,2.9%,/,/,/
COc1ccc(N(C(=O)c2snc(C(N)=O)c2N)C(C(=O)NC2CCCC2)c2ccc(F)cc2)c(OC)c1 (configuration not stated),1.0%,11.2µM*,4.3%,?,28.5%,218.9%
S=C(N/N=C/c1ccc2c(c1)OCO2)NC1CC2CCC1C2 (configuration not stated),59.0%,?,0.6%,2.08µM*,-39.4%,2.62µM*
COc1ccc(OC)c(NC(=O)CSC2=C(C#N)C(c3ccco3)C3=C(CCCC3=O)N2)c1 (configuration not stated),-4.5%,?,-13.4%,9.28µM*,-4.0%,-3.8%
O=C(NCCC1=CCCCC1)c1ccc2c(c1)N(Cc1cccc(Cl)c1)C(=O)c1ccccc1S2=O (configuration not stated),/,/,-1.6%,/,/,/
Cc1cccc(-n2cnc3cc(C(=O)NC4CCCCCC4)ccc32)c1,/,/,5.5%,/,/,/
COc1cccc(NC(=O)CCSc2nc(-c3ccco3)cc(C(F)(F)F)n2)c1,/,/,2.4%,/,/,/
CCOc1ccc(CN2CCCC(CO)(Cc3ccc(F)cc3)C2)cc1 (configuration not stated),0.0%,-8.0%,-4.6%,-19.6%,27.4%,?
COc1ccc(C(=O)C[n+]2ccc3ccccc3c2C)cc1,3.0%,21.3%,3.2%,?,4.8%,?
COc1cc(C(=O)NCCSc2ccccc2)cc(OC)c1OC,?,-17.1%,-8.6%,-8.5%,0.0%,10.4µM*
Cc1ccc(Cl)cc1N1CCN(C(=O)c2c(C)oc3ncnc(N4CCOCC4)c23)CC1,/,/,15.2%,/,/,/
